PubChem BioAssay (NCATS)
Results filed as inconclusive are left out. Values without a mark were called inactive. The source made the active and inactive calls. Unless noted, calls come from the whole dose curve; as a rule, active = well fitted curve in the direction sought with a large enough effect; inconclusive = small, poorly fitted or top-dose-only effect, or another doubt; inactive = no such curve, though single readings can be large; an effect the other way counts as inactive or inconclusive.

Key:
[1] = biological target: Rap guanine nucleotide exchange factor 3 (Homo sapiens) (UniProt O95398); assay: Confirmatory qHTS for antagonist of cAMP-regulated guanine nucleotide exchange factor 3 (EPAC1) (AID 1645880); details: EPAC1 Rap1B-BODIPY-GDP exchange, fluorescence; activity, negative = inhibition: at 115 µM (top of the series); note: nearly all actives have a fitted effect of over 55% in size; note: potency is the fitted concentration of half-maximal effect;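 for activity, negative = inhibition: plate controls were DMSO only for no effect and full effect of the ATA control for full effect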
Sequence of Rap guanine nucleotide exchange factor 3 (Homo sapiens) (O95398 whole entry, looked up): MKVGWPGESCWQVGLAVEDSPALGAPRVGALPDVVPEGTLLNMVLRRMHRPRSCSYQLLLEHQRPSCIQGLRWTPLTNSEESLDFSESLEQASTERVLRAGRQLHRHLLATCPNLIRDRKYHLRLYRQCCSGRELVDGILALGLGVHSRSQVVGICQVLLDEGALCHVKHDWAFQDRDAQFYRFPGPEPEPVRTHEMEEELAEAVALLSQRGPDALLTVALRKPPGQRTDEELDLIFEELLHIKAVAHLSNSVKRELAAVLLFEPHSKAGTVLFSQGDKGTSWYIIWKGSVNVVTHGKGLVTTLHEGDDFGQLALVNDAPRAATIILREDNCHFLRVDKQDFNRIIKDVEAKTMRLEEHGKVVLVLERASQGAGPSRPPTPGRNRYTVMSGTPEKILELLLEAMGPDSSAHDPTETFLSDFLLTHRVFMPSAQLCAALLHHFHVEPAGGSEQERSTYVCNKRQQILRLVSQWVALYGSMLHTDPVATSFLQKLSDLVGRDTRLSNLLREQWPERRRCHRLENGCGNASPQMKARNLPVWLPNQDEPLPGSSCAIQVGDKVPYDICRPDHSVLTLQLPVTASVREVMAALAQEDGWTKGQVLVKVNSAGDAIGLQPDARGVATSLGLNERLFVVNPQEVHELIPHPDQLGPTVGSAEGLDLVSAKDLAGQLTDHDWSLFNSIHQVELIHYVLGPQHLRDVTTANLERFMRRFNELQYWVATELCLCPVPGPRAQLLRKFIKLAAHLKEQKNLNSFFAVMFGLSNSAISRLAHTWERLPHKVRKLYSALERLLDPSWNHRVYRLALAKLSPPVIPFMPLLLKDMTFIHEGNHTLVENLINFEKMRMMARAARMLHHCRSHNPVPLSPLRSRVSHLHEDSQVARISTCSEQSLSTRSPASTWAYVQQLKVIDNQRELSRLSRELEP
In short: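 Nucleotide exchange uses 100 nM EPAC1, 250 nM RAP1B-BODIPY-GDP and 50 uM GDP, with compounds in a concentration-titration series. After 5 min at room temperature, fluorescence (480 nm ex/540 nm em) is read every 5 min for 30 min. Data are normalized to control ATA and DMSO.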

[2] = biological target: Rap guanine nucleotide exchange factor 3 (Homo sapiens) (UniProt O95398); assay: Confirmatory qHTS for agonist of cAMP-regulated guanine nucleotide exchange factor 3 (EPAC1) (AID 1645881);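 note: EPAC1 catalysed release of BODIPY-GDP from Rap1B seen as fluorescence loss; 100% = effect of cAMP agonist control; nearly all actives have a fitted effect of over 75% in size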
[3] = biological target: Rap guanine nucleotide exchange factor 3 (Homo sapiens) (UniProt O95398); assay: Counterscreen qHTS for antagonist of cAMP-regulated guanine nucleotide exchange factor 3 (EPAC1) (AID 1645888);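 note: fluorescence loss as bound BODIPY-GDP is released from Rap1B; % of control where 0% means no effect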
In short: (§1)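 Rap1B-BODIPY-GDP 250 nM + GDP 50 uM; cpds 7-pt, final 9.74 nM–152 uM (activator mode) or from 7.32 nM upwards (inhibitor mode); RT; FI 480/540 nm at 5 and 30 min, then ± cAMP, reread.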

[4] = biological target: Rap guanine nucleotide exchange factor 3 (Homo sapiens) (UniProt O95398); assay: Counterscreen qHTS for agonist of cAMP-regulated guanine nucleotide exchange factor 3 (EPAC1) (AID 1645889); note: % of control where 0% means no effect; nearly all actives have a fitted effect of over 40% in size
In short: as §1

[5] = biological target: ATP-dependent 6-phosphofructokinase (Trypanosoma brucei brucei) (UniProt O15648); assay: qHTS Assay to Find Inhibitors of T. brucei phosphofructokinase: hit validation (AID 492961);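 note: luminescence reports ADP formed as PFK phosphorylates fructose-6-phosphate with ATP; % is set by controls: 0 for no effect and ±100 for the full control effect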
Sequence of ATP-dependent 6-phosphofructokinase (Trypanosoma brucei brucei) (O15648 whole entry, looked up): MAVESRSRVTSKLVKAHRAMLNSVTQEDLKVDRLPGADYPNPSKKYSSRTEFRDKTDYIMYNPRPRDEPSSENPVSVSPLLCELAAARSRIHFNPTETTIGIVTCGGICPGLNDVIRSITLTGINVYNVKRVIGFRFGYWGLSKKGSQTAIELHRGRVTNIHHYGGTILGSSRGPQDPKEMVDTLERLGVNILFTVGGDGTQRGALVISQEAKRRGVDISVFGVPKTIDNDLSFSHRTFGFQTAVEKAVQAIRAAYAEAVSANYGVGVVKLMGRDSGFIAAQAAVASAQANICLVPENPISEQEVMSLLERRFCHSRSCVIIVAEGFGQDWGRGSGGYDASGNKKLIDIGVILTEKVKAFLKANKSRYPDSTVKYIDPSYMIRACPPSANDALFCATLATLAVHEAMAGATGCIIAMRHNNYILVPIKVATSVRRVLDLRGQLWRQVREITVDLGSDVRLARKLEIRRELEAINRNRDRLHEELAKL
In short: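 In this biochemical qHTS validation, titrated compounds were tested against 1.25 nM PFK with 0.1 mM ATP and 0.5 mM F6P. Percent activity came from controls lacking or containing enzyme.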

[6] = biological target: Ubiquitin carboxyl-terminal hydrolase 1 (Homo sapiens) (UniProt O94782); assay: Inhibitors of USP1/UAF1: Pilot qHTS (AID 504865);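 note: rhodamine fluorescence freed from ubiquitin-rhodamine substrate followed over time; top concentration of the series differs between compounds; % is set by controls: 0 for no effect and ±100 for the full control effect; nearly all actives have a fitted effect of over 35% in size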
Sequence of Ubiquitin carboxyl-terminal hydrolase 1 (Homo sapiens) (O94782 whole entry, looked up): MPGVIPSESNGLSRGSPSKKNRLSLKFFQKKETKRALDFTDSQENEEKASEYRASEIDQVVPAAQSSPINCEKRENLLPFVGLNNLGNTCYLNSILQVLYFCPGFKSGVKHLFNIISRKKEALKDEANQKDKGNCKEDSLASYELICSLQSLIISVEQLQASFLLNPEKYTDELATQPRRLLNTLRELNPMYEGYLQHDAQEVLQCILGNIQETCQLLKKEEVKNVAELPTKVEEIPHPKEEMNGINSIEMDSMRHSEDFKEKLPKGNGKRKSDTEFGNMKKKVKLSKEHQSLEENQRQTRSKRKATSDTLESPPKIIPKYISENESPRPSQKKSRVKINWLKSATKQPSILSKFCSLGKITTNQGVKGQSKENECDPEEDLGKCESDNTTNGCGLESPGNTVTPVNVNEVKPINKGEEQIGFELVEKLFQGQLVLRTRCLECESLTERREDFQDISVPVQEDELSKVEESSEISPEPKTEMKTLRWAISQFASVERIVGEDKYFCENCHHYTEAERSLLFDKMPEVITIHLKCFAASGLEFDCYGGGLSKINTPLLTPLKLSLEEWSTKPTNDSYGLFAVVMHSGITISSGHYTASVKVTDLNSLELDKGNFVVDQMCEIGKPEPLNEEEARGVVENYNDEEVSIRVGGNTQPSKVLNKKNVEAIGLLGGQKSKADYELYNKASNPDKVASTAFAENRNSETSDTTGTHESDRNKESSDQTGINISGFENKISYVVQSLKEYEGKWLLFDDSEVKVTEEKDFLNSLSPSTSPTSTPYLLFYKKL
In short: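 In 50mM HEPES pH 7.8 containing 0.5mM EDTA, 1mM TCEP, 0.1 mg/ml BSA and 0.01% Tween-20, 1nM USP1/UAF1 is exposed to compound for 15 min, then Ub-Rho (150nM final) is added and fluorescence is read over time.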

[7] = biological target: Luciferin 4-monooxygenase (Photinus pyralis) (UniProt P08659); assay: Biochemical firefly luciferase enzyme assay for NPC (AID 624030);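 note: purified P. pyralis luciferase at 10 nM with luciferin and ATP substrate; 0% = DMSO and -100% = full luciferase inhibition by PTC124 control; nearly all actives have a fitted effect of over 70% in size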
Sequence of Luciferin 4-monooxygenase (Photinus pyralis) (P08659 whole entry, looked up): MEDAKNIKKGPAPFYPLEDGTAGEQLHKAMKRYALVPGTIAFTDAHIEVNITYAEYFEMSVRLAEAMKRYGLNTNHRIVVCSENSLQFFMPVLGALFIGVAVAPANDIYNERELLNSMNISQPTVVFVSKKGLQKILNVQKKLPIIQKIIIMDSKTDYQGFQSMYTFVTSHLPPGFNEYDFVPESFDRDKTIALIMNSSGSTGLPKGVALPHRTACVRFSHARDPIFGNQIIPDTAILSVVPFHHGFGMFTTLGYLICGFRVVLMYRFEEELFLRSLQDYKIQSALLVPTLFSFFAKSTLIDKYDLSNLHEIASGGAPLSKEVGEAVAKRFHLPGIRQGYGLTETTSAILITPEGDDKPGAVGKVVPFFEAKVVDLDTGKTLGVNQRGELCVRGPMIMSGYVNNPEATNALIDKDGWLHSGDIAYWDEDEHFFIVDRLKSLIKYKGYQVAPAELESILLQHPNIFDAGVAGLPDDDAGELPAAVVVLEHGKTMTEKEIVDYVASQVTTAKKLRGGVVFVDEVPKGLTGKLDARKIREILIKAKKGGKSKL
In short: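 Direct inhibition of firefly luciferase enzyme (10 nM final, 50 mM Tris Acetate) assessed by luminescence within 5 minutes. Percent activity scaled between DMSO and PTC124 positive control, with concentration-effect curves classified by fit quality and response.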

[8] = S16 Schwann cell viability assay (CellTiter-Glo assay) (AID 624031);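 note: cellular ATP luminescence as a viability measure; plate controls were DMSO-treated cells for no effect and cell-free wells for full effect; nearly all actives have a fitted effect of over 70% in size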
In short: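 This viability control uses native rat S16 Schwann cells grown in DMEM plus 10% FBS. After a 24 h compound treatment at 37 °C, CellTiter-Glo luminescence reports ATP content, scaled against DMSO-treated and cell-free wells.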

[9] = S16 Schwann cell PMP22 intronic element firefly luciferase assay (AID 624032);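 note: plate controls were DMSO for no effect and PTC124 positive control mean for full effect; nearly all actives have a fitted effect of over 30% in size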
In short: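 Luciferase reporter of PMP22 intronic-element expression in stably transfected S16 rat Schwann cells, read by ONE-Glo luminescence after 24 h compound exposure at 37 C. Activity scaled between DMSO (0%) and positive-control PTC124; concentration-effect curves quality-classified.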

[10] = S16 Schwann cell PMP22 intronic element beta-lactamase assay (AID 624044; calls by dose curve;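 note: 0% = DMSO and -100% = potassium clavulanate positive control; nearly all actives have a fitted effect of over 15% in size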)
In short: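 Rat S16 Schwann cells with beta-Lac driven by a PMP22 intronic element, compound-treated 24 h at 37 °C. LiveBLAzer FRET B/G read: 460 nm normalized to potassium clavulanate vs DMSO; 535 nm FRET as viability; concentration-effect curves classified.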

[11] = qHTS profiling for inhibitors of Plasmodium falciparum proliferation (AID 504749); note: nearly all actives have a fitted effect of over 60% in size; note: potency is the fitted concentration of half-maximal effect;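 for activity, negative = inhibition: 0% = DMSO vehicle and full inhibition = artemisinin control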; details: P. falciparum in erythrocytes, SYBR Green DNA, 72 h; parasite line A
In short: (§2)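 Infected RBCs, 0.3% parasitemia/2.5% Hct final; cpd 72 h, 37 C, 5% CO2; lysis buffer with saponin/triton/SYBR Green I, o/n RT dark; FI 485/535; norm. to artemisinin (0.29 uM) and DMSO.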

7G8 = assay: as above; details: P. falciparum in erythrocytes, SYBR Green DNA, 72 h; series mostly up to 28.7 µM
In short: as §2

AA1029 = assay: as above; details: P. falciparum in erythrocytes, SYBR Green DNA, 72 h; series mostly up to 28.7 µM
In short: as §2

AS120 = assay: as above; details: P. falciparum in erythrocytes, SYBR Green DNA, 72 h; series mostly up to 28.7 µM
In short: as §2

ATS189 = assay: as above; details: P. falciparum in erythrocytes, SYBR Green DNA, 72 h; series mostly up to 28.7 µM
In short: as §2

ATS95 = assay: as above; details: P. falciparum in erythrocytes, SYBR Green DNA, 72 h; series mostly up to 28.7 µM
In short: as §2

C2A = assay: as above; details: P. falciparum in erythrocytes, SYBR Green DNA, 72 h; series mostly up to 28.7 µM
In short: as §2

CP185 = assay: as above; details: P. falciparum in erythrocytes, SYBR Green DNA, 72 h; series mostly up to 28.7 µM
In short: as §2

CP191 = assay: as above; details: P. falciparum in erythrocytes, SYBR Green DNA, 72 h; series mostly up to 28.7 µM
In short: as §2

CP192 = assay: as above; details: P. falciparum in erythrocytes, SYBR Green DNA, 72 h; series mostly up to 28.7 µM
In short: as §2

CP194 = assay: as above; details: P. falciparum in erythrocytes, SYBR Green DNA, 72 h; series mostly up to 28.7 µM
In short: as §2

CP203 = assay: as above; details: P. falciparum in erythrocytes, SYBR Green DNA, 72 h; series mostly up to 28.7 µM
In short: as §2

CP217 = assay: as above; details: P. falciparum in erythrocytes, SYBR Green DNA, 72 h; series mostly up to 28.7 µM
In short: as §2

CP237 = assay: as above; details: P. falciparum in erythrocytes, SYBR Green DNA, 72 h; series mostly up to 28.7 µM
In short: as §2

CP238 = assay: as above; details: P. falciparum in erythrocytes, SYBR Green DNA, 72 h; series mostly up to 28.7 µM
In short: as §2

CP247 = assay: as above; details: P. falciparum in erythrocytes, SYBR Green DNA, 72 h; series mostly up to 28.7 µM
In short: as §2

CP252 = assay: as above; details: P. falciparum in erythrocytes, SYBR Green DNA, 72 h; series mostly up to 28.7 µM
In short: as §2

CP256 = assay: as above; details: P. falciparum in erythrocytes, SYBR Green DNA, 72 h; series mostly up to 28.7 µM
In short: as §2

CP260 = assay: as above; details: P. falciparum in erythrocytes, SYBR Green DNA, 72 h; series mostly up to 28.7 µM
In short: as §2

CP262 = assay: as above; details: P. falciparum in erythrocytes, SYBR Green DNA, 72 h; series mostly up to 28.7 µM
In short: as §2

CP265 = assay: as above; details: P. falciparum in erythrocytes, SYBR Green DNA, 72 h; series mostly up to 28.7 µM
In short: as §2

CP269 = assay: as above; details: P. falciparum in erythrocytes, SYBR Green DNA, 72 h; series mostly up to 28.7 µM
In short: as §2

CP286 = assay: as above; details: P. falciparum in erythrocytes, SYBR Green DNA, 72 h; series mostly up to 28.7 µM
In short: as §2

CP297 = assay: as above; details: P. falciparum in erythrocytes, SYBR Green DNA, 72 h; series mostly up to 28.7 µM
In short: as §2

CP335 = assay: as above; details: P. falciparum in erythrocytes, SYBR Green DNA, 72 h; series mostly up to 28.7 µM
In short: as §2

DFO2036 = assay: as above; details: P. falciparum in erythrocytes, SYBR Green DNA, 72 h; series mostly up to 28.7 µM
In short: as §2

DIV14 = assay: as above; details: P. falciparum in erythrocytes, SYBR Green DNA, 72 h; series mostly up to 28.7 µM
In short: as §2

DIV17 = assay: as above; details: P. falciparum in erythrocytes, SYBR Green DNA, 72 h; series mostly up to 28.7 µM
In short: as §2

Dd2 = assay: as above; details: P. falciparum in erythrocytes, SYBR Green DNA, 72 h; series mostly up to 28.7 µM
In short: as §2

ECU = assay: as above; details: P. falciparum in erythrocytes, SYBR Green DNA, 72 h; series mostly up to 28.7 µM
In short: as §2

FAB9 = assay: as above; details: P. falciparum in erythrocytes, SYBR Green DNA, 72 h; series mostly up to 28.7 µM
In short: as §2

GB4 = assay: as above; details: P. falciparum in erythrocytes, SYBR Green DNA, 72 h; series mostly up to 28.7 µM
In short: as §2

ICS = assay: as above; details: P. falciparum in erythrocytes, SYBR Green DNA, 72 h; series mostly up to 28.7 µM
In short: as §2

JCK = assay: as above; details: P. falciparum in erythrocytes, SYBR Green DNA, 72 h; series mostly up to 28.7 µM
In short: as §2

N140 = assay: as above; details: P. falciparum in erythrocytes, SYBR Green DNA, 72 h; series mostly up to 28.7 µM
In short: as §2

P93_24 = assay: as above; details: P. falciparum in erythrocytes, SYBR Green DNA, 72 h; series mostly up to 28.7 µM
In short: as §2

P94_40 = assay: as above; details: P. falciparum in erythrocytes, SYBR Green DNA, 72 h; series mostly up to 28.7 µM
In short: as §2

PC49 = assay: as above; details: P. falciparum in erythrocytes, SYBR Green DNA, 72 h; series mostly up to 28.7 µM
In short: as §2

SC27B = assay: as above; details: P. falciparum in erythrocytes, SYBR Green DNA, 72 h; series mostly up to 28.7 µM
In short: as §2

TAB109 = assay: as above; details: P. falciparum in erythrocytes, SYBR Green DNA, 72 h; series mostly up to 28.7 µM
In short: as §2

TAB113 = assay: as above; details: P. falciparum in erythrocytes, SYBR Green DNA, 72 h; series mostly up to 28.7 µM
In short: as §2

TAB165 = assay: as above; details: P. falciparum in erythrocytes, SYBR Green DNA, 72 h; series mostly up to 28.7 µM
In short: as §2

W2 = assay: as above; details: P. falciparum in erythrocytes, SYBR Green DNA, 72 h; series mostly up to 28.7 µM
In short: as §2

COc1ccccc1C1CC(=O)Oc2cc(C)c(Cl)c(C)c21 (stereo not given)
Potency [1]: inactive
Potency [2]: inactive
activity change, negative = inhibition [3]: 3.69% [at 30.8 µM]
activation [4]: 15.1% [at 30.8 µM]

Cc1ccc(S(=O)(=O)N2[C@@H](c3ccc(C(C)(C)C)cc3)C(C(=O)O)=CC[C@H]2c2cccc(Cl)c2)cc1
Potency [1]: 47.8 µM (active)
Potency [2]: inactive
Potency [4]: inactive

C=C[C@]1(C)C[C@@H](OC(=O)CSCCN(CC)CC)[C@]2(C)C(C)CC[C@]3(CCC(=O)[C@H]32)[C@@H](C)[C@@H]1O (stereo not given in full)
outcome [5]: inactive
Potency [6]: inactive
Potency [7]: inactive
Potency [8]: inactive
Potency [9]: inactive
Potency [10]: inactive
Potency [1]: inactive
Potency [2]: inactive
Potency [3]: inactive
Potency [4]: inactive
Potency [11]: 10 µM (active)
Potency (7G8): 11.2 µM (active)
Potency (AA1029): 5.01 µM (active)
Potency (AS120): 10 µM (active)
Potency (ATS189): 8.91 µM (active)
Potency (ATS95): 7.94 µM (active)
Potency (C2A): 11.2 µM (active)
Potency (CP185): 5.01 µM (active)
Potency (CP191): 7.94 µM (active)
Potency (CP192): inactive
Potency (CP194): 7.57 µM (active)
Potency (CP203): 13.5 µM (active)
Potency (CP217): 10 µM (active)
Potency (CP237): 8.91 µM (active)
Potency (CP238): 11.2 µM (active)
Potency (CP247): 6.31 µM (active)
Potency (CP252): 7.08 µM (active)
Potency (CP256): 8.91 µM (active)
Potency (CP260): 5.62 µM (active)
Potency (CP262): inactive
Potency (CP265): 8.91 µM (active)
Potency (CP269): 6.75 µM (active)
Potency (CP286): 3.55 µM (active)
Potency (CP297): 6.75 µM (active)
Potency (CP335): 5.36 µM (active)
Potency (DFO2036): 10 µM (active)
Potency (DIV14): 15.1 µM (active)
Potency (DIV17): 13.5 µM (active)
Potency (Dd2): 3.16 µM (active)
Potency (ECU): 12.6 µM (active)
Potency (FAB9): inactive
Potency (GB4): 6.75 µM (active)
Potency (ICS): 3.98 µM (active)
Potency (JCK): inactive
Potency (N140): 8.91 µM (active)
Potency (P93_24): 5.01 µM (active)
Potency (P94_40): 4.47 µM (active)
Potency (PC49): inactive
Potency (SC27B): 7.94 µM (active)
Potency (TAB109): 3.98 µM (active)
Potency (TAB113): 11.2 µM (active)
Potency (TAB165): 7.08 µM (active)
Potency (W2): 2.13 µM (active)
